The campaign covered roughly 220,000 compounds. About 2,300 (1%) were called active. About 6% were inconclusive and are not listed. This is one part of a sample in which actives are shown more often than they occur. Unmarked numbers belong to inactive results. The call rests on the fitted dose curve; in most records, active means well fitted inhibition curve with a large enough effect; inconclusive means small, poorly fitted or top-dose-only effect, or effect the other way; inactive means no such curve, though single readings can be large or run the other way.
Target: Neuropeptide S receptor (Homo sapiens) (UniProt Q6W5P4)
Test: qHTS Assay for Antagonists of the Neuropeptide S Receptor: cAMP Signal Transduction; further: nearly all actives have a fitted effect of over 50% in size
Conditions: CHO-NPSR cells, cAMP TR-FRET, antagonist mode; series mostly up to 38.3 µM; activity change, negative = inhibition: at the top concentration
On the % scale 0 is the no-effect control and ±100 the full control effect; potency means the concentration at half of the fitted maximal effect.

Chain of Neuropeptide S receptor (Homo sapiens) (Q6W5P4 whole entry, looked up): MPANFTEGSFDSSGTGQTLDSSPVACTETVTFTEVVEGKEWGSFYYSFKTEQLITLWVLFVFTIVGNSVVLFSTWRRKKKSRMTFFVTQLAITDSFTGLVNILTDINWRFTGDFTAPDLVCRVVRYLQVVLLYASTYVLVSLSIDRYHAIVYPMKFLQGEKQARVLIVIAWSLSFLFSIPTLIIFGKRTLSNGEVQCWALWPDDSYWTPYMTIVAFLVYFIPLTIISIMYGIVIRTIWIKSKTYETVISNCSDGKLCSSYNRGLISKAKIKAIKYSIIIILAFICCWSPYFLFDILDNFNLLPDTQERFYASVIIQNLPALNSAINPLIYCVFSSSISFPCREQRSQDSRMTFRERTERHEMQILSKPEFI

SMILES	Potency	activity change, negative = inhibition
O=C(Nc1nnc(COc2ccccc2)s1)Nc1ccccc1F		14.2%
CCC(=O)c1ccc(OCC(=O)Nc2ccc3nc(C)sc3c2)cc1		-3.19%
COC(=O)c1ccc(COc2ccc(/C=N/NC(=O)C(=O)Nc3ccc(OC)cc3)cc2OC)o1		7.97%
COc1ccc(C(=O)N/N=C2\CCS(=O)(=O)c3ccc(F)cc32)cc1OC		-2.66%
CSc1c(SCc2ccccc2)cnn(Cc2ccccc2)c1=O	10 µM (active)	
Nc1nc(SC23CC4CC(CC(C4)C2)C3)ns1		7.63%
CCC(C)N1C(=S)SC(C)(C)C1N(O)C(=O)NC1CCCCC1 (stereo unspecified)		-8.21%
O=C(Nc1ccccc1)Nc1nnc(COc2ccccc2F)s1		-5.72%
CN(C)C(=S)Nc1ccc(Br)cc1Cl		-9.99%
CC(C)(C)c1ccc(CCC2OCC(CN3CCOCC3)O2)cc1 (stereo unspecified)		-9.52%
Cc1sc(NC(=S)NC(=O)c2cccs2)nc1-c1ccc(CC(C)C)cc1	12.6 µM (active)	
O=C(NCc1ccccn1)c1cc(Br)ccc1Cl		7.75%
O=C(NCc1cccs1)c1cc(-c2ccccn2)nc2ccc(Br)cc12	10 µM (active)	
COc1ccc(S(=O)(=O)Nc2ccc(O)c(Sc3nc4ccccc4s3)c2)cc1		-10.1%
CCOC(=O)CC1C(=O)NCCN1C(=O)COc1ccc(Br)cc1C (stereo unspecified)		2.52% [at 46.1 µM]
CC(C)S(=O)(=O)c1csc(NC(=O)Nc2ccc(Cl)cc2)c1Cl		14.8% [at 7.67 µM]
Cn1nnc(NC(=S)NC(=O)c2ccccc2)n1		20.6%
COC(=O)c1cc(C(=O)OCC(=O)Nc2cc(C)on2)cc([N+](=O)[O-])c1		-14.2%
O=C(Nc1ccc(Cl)cc1)/C(=C1\CCCN1)[N+](=O)[O-]		-27.6%
COc1ccccc1N(C)S(=O)(=O)c1ccc(C(=O)NC2CCCCCC2)cc1		-52.7%
CC(C)Cn1c(CN(Cc2ccccc2)Cc2ccccc2)nc2c1c(=O)n(C)c(=O)n2C	12.6 µM (active)	
CCOC(=O)c1cc2c(=O)n3ccccc3nc2n(CC(C)C)c1=NC(=O)c1c(-c2c(F)cccc2Cl)noc1C	3.98 µM (active)	
CC(C)=CCc1c(O)c(CC=C(C)C)c2occ(-c3ccc(O)cc3)c(=O)c2c1O		-56.7%
CC(=O)NC(=S)Nc1ccc(NC(=S)NC(=O)c2ccc([N+](=O)[O-])cc2)cc1		14.8%
O=S(=O)(NCc1ccco1)c1cnc(Cl)c(Cl)c1		25.6% [at 7.67 µM]
N#C/C(=C1\CCCN1)c1nc(-c2ccccc2)cs1		-23.6% [at 46.1 µM]

SMILES	Potency	activity change, negative = inhibition
C=CCCN(Cc1ccccc1)S(=O)(=O)c1ccccc1Br		-39.7%
Cc1cc(C)cc(NC(=O)NC2CCN(CC(=O)Nc3cccc(Cl)c3C)CC2)c1		-25.3%
N#CCCCn1c(O)c(N=NC(=O)C(O)c2ccccc2)c2ccccc21 (stereo unspecified)		-19.2%
Cc1noc(C)c1S(=O)(=O)Nc1cc(C(F)(F)F)ccc1N1CCOCC1		8.56%
Brc1ccc2ncnc(NCc3cccnc3)c2c1		48.1%
O=C(Nc1cccc(Cl)c1)c1cc([N+](=O)[O-])ccc1N1CCN(CCO)CC1	10 µM (active)	
N/C(=N\OC(=O)CCn1cccc(C(F)(F)F)c1=O)c1ccc(OC(F)(F)F)cc1		-8.1%
CCOC(=O)c1c(C)[nH]c2c1-c1ccccc1C(=O)C2=O		6.24%
COc1ccc(C(CC(=O)N2CCN(c3ccccc3)CC2)c2c(O)cc(OC)cc2OC)cc1 (stereo unspecified)		-25.2%
Cc1cc(C)c2c3c(sc2n1)C(c1ccccc1)C(C#N)=C(N)O3 (stereo unspecified)	10 µM (active)	
Cc1ccc(C(O)P(=O)(OC(C)C)c2ccc(N(C)C)cc2)cc1 (stereo unspecified)		7.66%
COC(=O)c1cn(C(=O)c2ccc(Cl)cc2)c2ccccc12		-27%
COc1ccc(/C(O)=C2/C(=O)C(=O)N(c3nc(C)c(C)s3)C2c2ccco2)cc1 (stereo unspecified)	10 µM (active)	
C/C(=N/NC(=O)CC(=O)N/N=C(\C)c1ccc([N+](=O)[O-])cc1)c1ccc([N+](=O)[O-])cc1		-5.47%
CC(C)OP(=O)(OC(C)C)C(Nc1ccccc1)c1cccc([N+](=O)[O-])c1 (stereo unspecified)		-43.6%
COc1cc2nc(Cl)nc(NCCO)c2cc1OC		4.49%
S=c1[nH]c2ccccc2c2ccccc12		-17.7%
Nc1ccc(N=Nc2ccccc2Cl)c(N)n1		-6.42%
Cn1c(C(=O)O)ccc1S(=O)(=O)N(Cc1ccccc1)Cc1ccccc1		35.6%
CN(c1ccccc1)S(=O)(=O)c1ccc(Cl)c(C(=O)OCC(=O)NCc2ccco2)c1		-0.308%
Oc1[nH]c2ccc(Br)cc2c1N=Nc1nn[nH]n1		-16.6%
C=CCNC(=O)CSc1nc2scc(-c3ccco3)c2c(=O)n1CC=C		-7.73%
COCCN(Cc1cc2cc3c(cc2nc1Cl)OCO3)C(=O)c1cccc(C)c1		-4.29%
O=C(O)C1CCN(c2ccc([N+](=O)[O-])cc2[N+](=O)[O-])CC1		1.93%
Cc1ccc(-c2csc(NC(=O)c3cccs3)n2)cc1		-24.1% [at 46.1 µM]
